Experimental data published in PubChem BioAssay (NCI).
Values joined by “and” are separate entries in the source; they are usually repeats but may differ in a detail not shown here. Equal entries are not always repeated. The panel holds about 79,000 compounds, 15% with a hit somewhere; the sample as a whole holds those more often. Cut-off read from the data, not from the text of the source: active = growth inhibition above about 70%; inactive = the rest.

Legend:
[1] = NCI Yeast Anticancer Drug Screen. Data for the rad50 strain (AID 155);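 note: 0% = growth of vehicle-only cultures of the same strain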; details: S. cerevisiae rad50 strain growth inhibition; at 50.0 µM; hits give high values
Outline: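 Yeast carrying a defined DNA repair defect were exposed to test compounds, and growth was compared with vehicle-treated controls to give percent inhibition.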

[2] = NCI Yeast Anticancer Drug Screen. Data for the mec2-1 strain (AID 157); details: S. cerevisiae mec2-1 strain, at 50.0 µM, hits give high values
Outline: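 mec2-1 yeast strain, carrying an alteration in DNA damage repair or cell cycle control, was exposed to compounds; growth inhibition was measured relative to vehicle-treated controls.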

[3] = NCI Yeast Anticancer Drug Screen. Data for the sgs1 mgt1 strain (AID 161);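 note: 0% = growth of cultures given vehicle only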; details: S. cerevisiae sgs1 mgt1 strain, at 50.0 µM, hits give high values
Outline: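 Compounds are added to genetically altered yeast, and growth is compared with cultures given vehicle alone to give percent inhibition.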

[4] = NCI Yeast Anticancer Drug Screen. Data for the cln2 rad14 strain (AID 165);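 note: 0% = growth equal to vehicle treated cultures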; details: S. cerevisiae cln2 rad14 strain, at 50.0 µM, hits give high values
Outline: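 Yeast carrying cln2 and rad14 alterations (cell cycle control and DNA damage repair) were exposed to compounds. Growth inhibition was measured against vehicle-treated controls.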

[5] = NCI Yeast Anticancer Drug Screen. Data for the bub3 strain (AID 167); details: S. cerevisiae bub3 mutant strain, at 50.0 µM, hits give high values
Outline: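 Compounds were applied to a genetically altered yeast strain carrying a cell-cycle control defect. Growth inhibition was scored against vehicle-treated controls.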

[6] = NCI Yeast Anticancer Drug Screen. Data for the mlh1 rad18 strain (AID 175); details: S. cerevisiae mlh1 rad18 strain growth inhibition; at 50.0 µM; hits give high values
Outline: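 Growth inhibition of the yeast strain was measured after compound exposure and expressed relative to vehicle-treated controls. The strain carries defined defects in DNA damage repair.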

Measured: growth inhibition

O=C1CC2OCC=C3CN4CCC56c7ccccc7N1C5C2C3CC46O (centres undefined)
inactive: [1] 25.3% | [2] -21.2% | [3] 6.1% | [4] -1.2% | [5] 30.7% | [6] -62.1%

COc1cc2c3cc1Oc1c(OC)c(OC)cc4c1C(Cc1ccc(cc1)Oc1cc(ccc1O)CC3N(C)CC2)N(C)CC4 (centres undefined)
inactive: [1] -18.4% and 5.95% | [2] -30.8% and -27.1% | [3] -9.65% and -29.5% | [4] 12.7% and -14.9% | [5] -0.55% and -12.1% | [6] -10.6% and -41%

N=C(N)c1nn[nH]n1
inactive: [1] -18.9% | [2] -5.25% | [3] -19.8% | [4] 1.75% | [5] -7.05% | [6] -27.3%

COC1C(O)C(C)OC(O[C@@H]2C[C@H]3CC[C@@H]4[C@H](CC[C@]5(C)[C@@H](C6=CC(=O)OC6)CC[C@]45O)[C@@]3(C)[C@H](O)C2)C1O (some centres undefined)
inactive: [1] 1.4% | [2] -12.5% | [3] -3.55% | [4] -6.35% | [5] 1% | [6] 3.8%

CC12CCC3C(=CC=C4CC(O)CCC43C)C1CCC2=O (centres undefined)
inactive: [1] 1.9% and 14.2% | [2] 17.2% and 0.65% | [3] 18.6% and 10.6% | [4] 0.95% and -45.7% | [5] 22.9% and -11.6% | [6] 23.1% and 16.1%

O=C1NCCCCC1Cl (centres undefined)
inactive: [1] -12.4% | [2] -1.1% | [3] -4% | [4] -21% | [5] 8.8% | [6] 14.5%

CCC[N+](CCC)(CCC)CCC.N#CC(C#N)=C([SH2+])[SH2+].N#CC(C#N)=C([SH2+])[SH2+].N#CC(C#N)=C([SH2+])[SH2+].[Cr+3]
inactive: [1] -3.1% | [2] 10.2% | [3] 11.8% | [4] -35% | [5] 9.1% | [6] 7.5%

O=C(Nc1cccs1)c1c(O)[nH]c(=S)[nH]c1=O
inactive: [1] -1.35% | [2] 20.9% | [3] 25.1% | [4] 16.8% | [5] 7.05% | [6] 4.5%

COP1(=S)OCC(C(C)(C)C)CO1 (centres undefined)
inactive: [1] 7.1% | [2] 1.2% | [3] -2.1% | [4] -14.4% | [5] 25.9% | [6] -3.55%

Cc1ccc(N)c(N)c1
inactive: [1] 18.6% and 6.85% | [2] -5% and -3.75% | [3] 9.3% and -3.35% | [4] 9.8% and 32.2% | [5] 7.75% and -7.95% | [6] 19% and 7.5%

COC1=CC(=O)OC(CCc2ccccc2)C1 (centres undefined)
inactive: [1] -2.7% | [2] -5.9% | [3] -1.9% | [4] -14.2% | [5] -9.35% | [6] -4.85%

COP1(=O)OCC(C)(C)CO1
inactive: [1] 16.4% | [2] -2.05% | [3] 12.7% | [4] 13.9% | [5] -1.55% | [6] 35.8%

CCC1CN2CCC3(C(=O)Nc4ccccc43)C2CC1/C(=C/OC)C(=O)OC (centres undefined)
inactive: [1] -1.8% | [2] -12.3% | [3] 7.85% | [4] 2.55% | [5] 13.7% | [6] 12.4%

OC(c1ccccc1)C1CCCCN1 (centres undefined)
inactive: [1] -7.95% | [2] -7.2% | [3] 9.8% | [4] -12.3% | [5] 11.2% | [6] -17.6%

[NH-]C(CO)C(=O)O.[NH-]C(CO)C(=O)O.[Pd+2] (centres undefined)
inactive: [1] -8.55% | [2] -3.9% | [3] -6.15% | [4] -7.2% | [5] -5.95% | [6] 15.9%

C1OCN2CSCC12 (centres undefined)
inactive: [1] 4% | [2] 28.8% | [3] 30.4% | [4] 5.35% | [5] 27.9% | [6] 31.8%

CCN(CC)C(=O)CCN1CC1
inactive: [1] 10.4% | [2] -0.65% | [3] 12.3% | [4] 19.5% | [5] 5.1% | [6] -1.25%

CCCCN1CCC2(CC1)C(=O)NC(=S)NC2=O
inactive: [1] -12.4% | [2] -2.5% | [3] -3.65% | [4] 4.65% | [5] 6.25% | [6] -22.3%

c1cc(CCN2CCCCC2)ccn1
inactive: [1] -2.75% | [2] -6.25% | [3] -26.5% | [4] -81.7% | [5] -21.4% | [6] -25.1%
